Assay results taken from PubChem BioAssay AID2797 (The Scripps Research Institute Molecular Screening Center, 2010).
Several values for one entry are separate records, joined by “and”; a condition that tells them apart may be missing. Identical values can stand only once. About 820 (0.26%) of roughly 320,000 compounds were called active.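 The calls were made as follows: active = activation above the mean activation of all tested compounds plus 3 SD, per screening run (cut at about 20% in these data); inactive = the rest.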 Only a selection was taken, and actives are over-represented in it overall.

Each compound was assayed against Vasopressin V1a receptor (Homo sapiens) (UniProt P37288) (assay: V1R activation via calcium rise – fluorescence, CHO-V1R cells, counter-screen for OXTR agonist project, primary screen (AID 2797;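 also: signal is peak over basal fluorescence ratio across a 100 second FLIPR read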)). Details: Fluo-8 calcium fluorescence, agonist mode, at 3 µM, hits give high values, 0% DMSO, 100% 3 nM vasopressin.
Sequence of Vasopressin V1a receptor (Homo sapiens) (P37288 whole entry, looked up): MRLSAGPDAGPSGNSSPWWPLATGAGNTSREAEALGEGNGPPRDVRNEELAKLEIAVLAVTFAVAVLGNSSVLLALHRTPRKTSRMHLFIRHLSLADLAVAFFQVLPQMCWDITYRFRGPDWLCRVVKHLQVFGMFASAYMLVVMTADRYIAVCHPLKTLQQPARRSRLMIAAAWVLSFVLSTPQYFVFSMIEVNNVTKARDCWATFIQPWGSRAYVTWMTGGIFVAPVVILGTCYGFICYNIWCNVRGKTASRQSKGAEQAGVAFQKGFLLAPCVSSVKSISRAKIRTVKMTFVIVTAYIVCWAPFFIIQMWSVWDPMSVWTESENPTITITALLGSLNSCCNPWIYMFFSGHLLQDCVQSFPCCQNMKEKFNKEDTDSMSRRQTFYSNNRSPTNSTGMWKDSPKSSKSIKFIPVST
For `O=C(CSc1ncnc2sccc12)N1CCN(C(=O)c2cccs2)CC1`, the activation was 1.53% (inactive). For `Cc1cccc(-c2nc3ccccc3c(=O)n2NC(=O)Cc2ccc(Cl)cc2)c1`, the activation was 4.01% (inactive). For `CCC(Oc1ccccc1C)C(=O)Nc1ccc(S(=O)(=O)Nc2cc(C)on2)cc1` (centres undefined), the activation was -0.02% (inactive). For `COc1ccc(Cc2nnc(SCC(=O)N(c3ccccc3)C(C)C)n(N)c2=O)cc1`, the activation was -1.17% (inactive). `COc1ccc(S(=O)(=O)NCC(c2ccc(C)cc2)N2CCN(C)CC2)cc1OC` (centres undefined) was tested, and the activation was 0.61% (inactive). With `Cc1ccc(C(=O)Oc2ccc(C(=S)N3CCOCC3)cc2)cc1` the activation was 1.56% (inactive). `CCNC(=O)CC1C(=O)N(c2ccc(OC)cc2)C(=S)N1CCc1ccncc1` (centres undefined) was tested, and the activation was -0.58% (inactive). `O=C(N1CCCC1)C12CC3CC(C1)CC(C(=O)N1CCCC1)(C3)C2` was tested, and the activation was -0.17% (inactive). `O=C(Nc1ccc2c(c1)OCCO2)c1cnccn1` was tested, and the activation was -0.23% (inactive). With `CC1(C)S[C@@H]2[C@H](NC(=O)COc3ccccc3)C(=O)N2C1C(=O)OCc1ccccc1` (some centres undefined) the activation was 1.45% (inactive). `Cc1ccc(C)c(CN2CCC(CNC(=O)Nc3ccc(C)c(F)c3)CC2)c1` was tested, and the activation was 4.31% (inactive). For `CCN(CC)c1ccc(C(=O)Nn2c(C)nc3ccccc3c2=O)cc1`, the activation was 6.78% (inactive). `Cc1ccccc1NC(=O)NCC1CCN(Cc2cccc(Cl)c2)CC1` was tested, and the activation was 3.18% (inactive). With `CC(=O)Nc1ccccc1Sc1ccc2c3c(cccc13)C(=O)N(c1ccc(C)cc1)C2=O` the activation was 0.04% (inactive). `Fc1ccc(COc2ccc(-c3nnco3)cc2)cc1` was tested, and the activation was 0.56% (inactive). `Cc1cc(C(=O)CC#N)c(C)n1-c1c(C)n(C)n(-c2ccccc2)c1=O` was tested, and the activation was 1.66% (inactive). `c1ccc(-c2cc3c(NCC4COc5ccccc5O4)ncnc3s2)cc1` (centres undefined) was tested, and the activation was 1.35% (inactive). In the case of `CCCC(C)C(=O)Nc1ccc(NC(C)=O)cc1` (centres undefined), the activation is reported as 1.31% (inactive). In the case of `Cc1cc(C)cc(OCC(=O)NC(C)c2ccccc2)c1` (centres undefined), the activation is reported as -1.15% (inactive). For `CCN1CCN(c2sc(S(C)(=O)=O)nc2S(=O)(=O)c2ccc(Cl)cc2)CC1`, the activation was 0.09% (inactive). For `Cc1ccc(N(C(=O)c2snc(C(N)=O)c2N)C(C(=O)NCC2CCCO2)c2c[nH]c3ccccc23)cc1` (centres undefined), the activation was 2.4% (inactive). For `O=C(/C=C(O)/C=C/c1ccc(O)cc1)/C=C/c1ccc(O)cc1`, the activation was 76.2% (active). `CC(=O)Nc1cccc(NC(=O)CSc2nccn2Cc2ccc(F)cc2)c1` was tested, and the activation was 3.25% (inactive). For `Cc1nn(C)cc1C(=O)c1ccccc1`, the activation was 0.77% (inactive). For `Cc1cc(C)nc(NS(=O)(=O)c2ccc(N3C(=O)C4CCCCC4C3=O)cc2)n1` (centres undefined), the activation was 1.65% (inactive). With `Cc1ccc(S(=O)(=O)NC2CCCCCC2)cc1C(N)=O` the activation was 3.64% (inactive). For `COc1ccccc1NC(=O)/C=C/C(N)=O`, the activation was 0.73% (inactive). With `CCOc1ccc2[nH]c3nc(SCC(=O)NC4CCCC4)nnc3c2c1` the activation was 1.39% (inactive). `Cc1ccc(CNC(=O)c2cccc3c2C(=O)c2ccc(N4CCC(C)CC4)cc2S3(=O)=O)cc1` was tested, and the activation was 49.5% (active). `CCCc1ccc(OCC(=O)NNC(=S)NC(=O)c2ccco2)cc1` was tested, and the activation was 19.5% (inactive). For `O=C1C=CN2CCCC2CC1` (centres undefined), the activation was 0.74% (inactive). `Cc1nc2scc(-c3cccs3)c2c(=O)n1N` was tested, and the activation was -0.59% (inactive). In the case of `CC1(C)SC2C(NC(=O)COc3ccccc3)C(=O)N2C1C(=O)O` (centres undefined), the activation is reported as 0.91% (inactive) and -0.17% (inactive). For `COc1cc(/C=C2/SC(=S)N(Cc3ccccc3)C2=O)cc(OC)c1O`, the activation was 15.3% (inactive). For `COc1cc(OC)cc(C(=O)NCC(=O)OCC(=O)NC(C)CCc2ccccc2)c1` (centres undefined), the activation was -0.08% (inactive). For `COCCCNC(=S)NCCNc1nc2cc(C)c(C)cc2cc1C#N`, the activation was -0.33% (inactive). `CC1CCN(c2c(NCc3ccc(C(=O)NCc4ccccc4)cc3)c(=O)c2=O)CC1` was tested, and the activation was 0.76% (inactive). With `CCCCN(C(=O)c1nn(C)c(=O)c2ccccc12)c1c(N)n(CCC)c(=O)[nH]c1=O` the activation was 0.08% (inactive). `Brc1ccc(C2=CC(c3ccco3)n3ncnc3N2)cc1` (centres undefined) was tested, and the activation was 9.25% (inactive). With `COc1ccccc1C1=CC(=O)CCC1` the activation was -0.32% (inactive). For `CCO[C@H]1OC(C(=O)N2CCCCCCC2)=C[C@@H](c2ccc(C(F)(F)F)cc2)[C@@H]1CCCO`, the activation was -0.98% (inactive). In the case of `Cc1cnc(C(=O)OCc2c(C)cc(C(C)(C)C)cc2C)cn1`, the activation is reported as -0.09% (inactive). For `O=C(CCc1[nH]c2ccccc2c1Sc1ccccc1)N(CCO)CCO`, the activation was 0.05% (inactive). With `Cc1cc(OCc2ccc(C(=O)Nc3ccc(C(=O)O)cc3)o2)ccc1Cl` the activation was 2.11% (inactive). For `COC(=O)Cc1ccc(NC(=S)NCc2ccc(Cl)cc2)cc1`, the activation was 10% (inactive). With `COc1ccc(C(=O)NC(=S)NC2CCCCC2)cc1` the activation was -0.74% (inactive). With `CC1CCN(CC(O)COc2ccc(C(=O)c3ccccc3)cc2)CC1` (centres undefined) the activation was 1.88% (inactive). In the case of `Cc1nc(C(=O)NCc2ccccc2)sc1C1(C)CC(c2cccnc2)=NO1` (centres undefined), the activation is reported as 33.9% (active). In the case of `Fc1cccc(Cl)c1COc1ccc(-c2nnco2)cc1`, the activation is reported as 25.1% (active). With `O=c1c2cc(Br)ccc2nc(-c2cccc(Cl)c2)n1O` the activation was 39% (active). With `Cc1ccc(O)c(-c2cc(C(=O)NCc3ccccc3)[nH]n2)c1` the activation was 0.3% (inactive). For `Cc1ccc(S(=O)(=O)NCCC(=O)NNC(=O)C2COc3ccccc3O2)cc1` (centres undefined), the activation was -0.1% (inactive). With `COc1ccc(N(C(=O)c2ccc(C)cc2)S(=O)(=O)c2cccs2)cc1` the activation was 0.59% (inactive). `CCOc1ccc(NC(=O)CSc2nncn2C)cc1` was tested, and the activation was 0.81% (inactive). `O=C(c1ccccc1)c1ccc(OCC(O)CN2CCCC2)cc1` (centres undefined) was tested, and the activation was 22.4% (active). In the case of `O=C(NCc1cccnc1)c1cc(S(=O)(=O)N2CCOCC2)c(Cl)cc1Cl`, the activation is reported as 1.17% (inactive). For `COc1ccc(C(=O)NNC(=S)NC(=O)c2ccccc2)cc1`, the activation was 60% (active). In the case of `CC(c1ccco1)N(C(=O)Nc1ccccc1)C1CCCCC1` (centres undefined), the activation is reported as -0.6% (inactive). For `CCOC(=O)C1=C(CC)Nc2ccccc2N=C1NC(=O)c1cccc(S(=O)(=O)N2CCCC2)c1`, the activation was -0.11% (inactive). In the case of `CN1/C(=C\C=C2\N=C(c3ccc(F)cc3)OC2=O)C(C)(C)c2ccccc21`, the activation is reported as 2.99% (inactive). `CC1CCc2[nH]c3ccc(C(=O)N(C)CC(=O)Nc4cccc(F)c4)cc3c2C1` (centres undefined) was tested, and the activation was 0.41% (inactive). `CC1(C)S[C@@H]2[C@H](N=CN3CCCCCC3)C(=O)N2[C@H]1C(=O)O` was tested, and the activation was 21.6% (active). `Cc1ccc(C(=O)NCCNC(=O)c2cnccn2)cc1` was tested, and the activation was 0.28% (inactive). In the case of `COc1ccc(CCNc2cc(C)nc3c(-c4ccc(Cl)cc4)c(C)nn23)cc1OC`, the activation is reported as -0.66% (inactive). With `Cc1nc(-c2ccc(Cl)cc2)sc1C1(C)CC(c2ccccc2F)=NO1` (centres undefined) the activation was 0.6% (inactive). `CCN(CC)c1ccc(/C=N/NC(=O)c2cnccn2)c(O)c1` was tested, and the activation was 20.8% (active). In the case of `CCN1CCN(C(=O)CN(C)S(=O)(=O)c2ccc3ccccc3c2)CC1`, the activation is reported as 0.47% (inactive). In the case of `COCC(=O)N1CCc2ccc(NC(=O)c3ccccc3Cl)cc2C1`, the activation is reported as 1.09% (inactive). For `CCc1noc(C)c1C(=O)NNC(=O)c1ccc(F)cc1`, the activation was 0.87% (inactive). In the case of `c1ccc2c(c1)OCC(CNc1ncnc3nc[nH]c13)O2` (centres undefined), the activation is reported as 102% (active). In the case of `Cc1cc2nc3c(=O)n(Cc4ccccc4)c(=O)[nH]c3nc2cc1N`, the activation is reported as 73.4% (active). `Cc1onc(-c2c(Cl)cccc2Cl)c1C(=O)NNC(=O)c1c(-c2c(Cl)cccc2Cl)noc1C` was tested, and the activation was 0.81% (inactive). With `CCNC(=S)NNC(=O)Cc1ccccc1` the activation was -0.19% (inactive). With `CN(C)c1ccc(C=C2C(=O)OC3(CCCC3)OC2=O)cc1` the activation was 2.02% (inactive). In the case of `COC(=O)C1=C(C(=O)OC)C(c2cc([N+](=O)[O-])ccc2O)c2sc(=O)[nH]c2S1` (centres undefined), the activation is reported as 0.68% (inactive). In the case of `Cc1nn(C)cc1N1C(=O)c2cccc3c(N)ccc(c23)C1=O`, the activation is reported as 66.8% (active). `Cc1cc(C)c(/C=C2\C(=O)Nc3ccccc32)[nH]1` was tested, and the activation was 23.6% (active). In the case of `CC(C)C(=O)Nc1cccc(NC(=S)NC(=O)C(c2ccccc2)c2ccccc2)c1`, the activation is reported as 6.96% (inactive). In the case of `CCN(CC)c1ccc2cc(C(N)=O)/c(=N\NC(=O)c3ccncc3)oc2c1`, the activation is reported as 27.3% (active). `Cc1ccc(CN2CCN(c3ccccc3Cl)CC2)o1` was tested, and the activation was -0.73% (inactive). With `Nc1ccc2nc3c(=O)[nH]c(=S)[nH]c3nc2c1` the activation was 33.2% (active). In the case of `COc1ccccc1NC(=O)Nc1nc(CC(=O)Nc2ccccc2F)cs1`, the activation is reported as -0.76% (inactive). With `CCS(=O)(=O)c1ccc(O)c(NC(=O)COc2ccc(Cl)cc2)c1` the activation was 3.1% (inactive). `COc1ccc(OCCNC(=O)c2cc(C3CC3)nc3c2cnn3C(C)C)cc1` was tested, and the activation was -0.36% (inactive). `Cc1ccc(NC(=O)CSc2nn3c(=O)c(C)nnc3s2)cc1Cl` was tested, and the activation was 0.31% (inactive). In the case of `Cc1ccc(C(=O)NNC(=O)C(C)Oc2ccc3ccccc3c2)o1` (centres undefined), the activation is reported as 0.2% (inactive). With `Cc1onc(-c2ccccc2)c1C(=O)NNC(=S)NC(=O)c1ccc(F)cc1` the activation was 21.1% (active). For `Cc1ccc(O)c(NC(=S)NC(=O)COc2ccc(Br)cc2)c1`, the activation was 56% (active). `Cc1nc2c(ncn2-c2ccccc2)c(=O)n1NC(=O)CN1CCCC1` was tested, and the activation was 0.46% (inactive). For `COc1ccc(CCC(=O)c2ccc(OC)cc2)cc1`, the activation was -0.9% (inactive). With `COc1ccc(N2C(=O)c3cccc4cccc(c34)C2=O)nn1` the activation was -0.33% (inactive). With `CCCCC(=O)NNC(=S)NC(=O)C(c1ccccc1)c1ccccc1` the activation was 73.7% (active). With `Cc1cccc(CN2CCC(CNC(=O)Nc3ccc(F)c(Cl)c3)CC2)c1` the activation was 26.4% (active). With `Cc1cc(NC(=O)CCC(=O)N(CC(=O)NCC2CCCO2)c2ccccc2)no1` (centres undefined) the activation was -0.14% (inactive).
